Measurements taken from PubChem BioAssay AID1159580 (chemical genetic matrix, 2015).
Screen size: about 5,500 compounds; about 2,000 (36%) were called active. Not shown: some 18% with an inconclusive outcome. No stated cut-off is given here; in the data, active means normalized growth mostly below about 0.91 (no sharp cut-off); inconclusive means no clear call, values can overlap the other calls; inactive means mostly above about 0.92. Some of the results follow.

Experiment: chemical genetic growth profiling, strain panel (AID 1159580);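 further: tested at 20 µM; growth read once vehicle control cultures reached saturation at 30 °C; 1 = growth at the plate median or of vehicle wells; lower values mean less growth of the strain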
Conditions: growth OD

Measured: normalized growth

CC(C)(Oc1ccc(Cl)cc1)C(=O)O
inactive: S. cerevisiae deletion strains, locus YJR075W, strain HOC1, active compounds read low 0.992 | S. cerevisiae deletion strains, locus YKL009W, strain mrt4, active compounds read low 0.983 | S. cerevisiae deletion strains, locus YKL068W, active compounds read low 0.967 | S. cerevisiae deletion strains, locus YKL085W, strain MDH1 (second series), active compounds read low 0.981 | S. cerevisiae deletion strains, locus YKL085W, strain MDH1, active compounds read low 0.981 | S. cerevisiae deletion strains, locus YKL160W, strain elf1, active compounds read low 1.02 | S. cerevisiae deletion strains, locus YKL190W, strain CNB1, active compounds read low 0.996 | S. cerevisiae deletion strains, locus YKR001C, strain vps1, active compounds read low 0.973 | S. cerevisiae deletion strains, locus YKR026C, strain gcn3, active compounds read low 1 | S. cerevisiae deletion strains, locus YKR091W, strain srl3, active compounds read low 0.999 | S. cerevisiae deletion strains, locus YLL001W, strain dnm1, active compounds read low 1 | S. cerevisiae deletion strains, locus YLL026W, active compounds read low 1.01 | S. cerevisiae deletion strains, locus YLL041C, strain sdh2, active compounds read low 0.996 | S. cerevisiae deletion strains, locus YLR027C, strain aat2, active compounds read low 1.01 | S. cerevisiae deletion strains, locus YLR039C, strain RIC1, active compounds read low 0.967 | S. cerevisiae deletion strains, locus YLR058C, strain SHM2, active compounds read low 0.994 | S. cerevisiae deletion strains, locus YLR102C, strain apc9, active compounds read low 0.987 | S. cerevisiae deletion strains, locus YLR221C, strain rsa3, active compounds read low 0.981 | S. cerevisiae deletion strains, locus YLR258W, strain gsy2, active compounds read low 1.03 | S. cerevisiae deletion strains, locus YLR262C, strain YPT6 (second series), active compounds read low 1 | S. cerevisiae deletion strains, locus YLR262C, strain YPT6, active compounds read low 0.948 | S. cerevisiae deletion strains, locus YLR268W, strain sec22, active compounds read low 0.927 | S. cerevisiae deletion strains, locus YLR320W, strain mms22, active compounds read low 0.98 | S. cerevisiae deletion strains, locus YLR330W, strain CHS5, active compounds read low 0.985 | S. cerevisiae deletion strains, locus YLR342W, strain FKS1 (second series), active compounds read low 1.06 | S. cerevisiae deletion strains, locus YLR342W, strain FKS1, active compounds read low 1.03 | S. cerevisiae deletion strains, locus YLR357W, strain rsc2, active compounds read low 1.03 | S. cerevisiae deletion strains, locus YLR370C, strain arc18, active compounds read low 1.02 | S. cerevisiae deletion strains, locus YLR371W, strain rom2, active compounds read low 0.98 | S. cerevisiae deletion strains, locus YLR384C, strain iki3, active compounds read low 0.991 | S. cerevisiae deletion strains, locus YLR418C, strain cdc73, active compounds read low 1 | S. cerevisiae deletion strains, locus YML016C, strain PPZ1, active compounds read low 0.995 | S. cerevisiae deletion strains, locus YML032C, strain rad52, active compounds read low 0.958 | S. cerevisiae deletion strains, locus YML120C, strain ndi1, active compounds read low 0.983 | S. cerevisiae deletion strains, locus YML124C, strain tub3, active compounds read low 0.99 | S. cerevisiae deletion strains, locus YMR058W, strain fet3, active compounds read low 1.01 | S. cerevisiae deletion strains, locus YMR078C, strain ctf18, active compounds read low 0.978 | S. cerevisiae deletion strains, locus YMR125W, strain sto1, active compounds read low 1.05 | S. cerevisiae deletion strains, locus YMR129W, active compounds read low 1.02 | S. cerevisiae deletion strains, locus YMR205C, strain PFK2, active compounds read low 0.991 | S. cerevisiae deletion strains, locus YMR223W, strain ubp8, active compounds read low 1.03 | S. cerevisiae deletion strains, locus YMR231W, strain pep5, active compounds read low 0.999 | S. cerevisiae deletion strains, locus YMR263W, strain SAP30, active compounds read low 0.985 | S. cerevisiae deletion strains, locus YMR307W, strain GAS1, active compounds read low 1.09 | S. cerevisiae deletion strains, locus YNL067W, strain RPL9B, active compounds read low 0.977 | S. cerevisiae deletion strains, locus YNL071W, strain lat1, active compounds read low 1.02 | S. cerevisiae deletion strains, locus YNL128W, strain TEP1, active compounds read low 0.996 | S. cerevisiae deletion strains, locus YNL153C, strain GIM3, active compounds read low 0.979 | S. cerevisiae deletion strains, locus YNL209W, strain ssb2, active compounds read low 1.02 | S. cerevisiae deletion strains, locus YNL233W, strain BNI4, active compounds read low 0.994 | S. cerevisiae deletion strains, locus YNL248C, strain rpa49, active compounds read low 1.05 | S. cerevisiae deletion strains, locus YNL250W, strain rad50, active compounds read low 0.985 | S. cerevisiae deletion strains, locus YNL271C, strain bni1, active compounds read low 0.983 | S. cerevisiae deletion strains, locus YNL298W, strain CLA4, active compounds read low 0.963 | S. cerevisiae deletion strains, locus YNL307C, strain MCK1, active compounds read low 0.976 | S. cerevisiae deletion strains, locus YNL322C, strain KRE1 (second series), active compounds read low 0.996 | S. cerevisiae deletion strains, locus YNL322C, strain KRE1, active compounds read low 0.995 | S. cerevisiae deletion strains, locus YNR049C, strain mso1, active compounds read low 1.01 | S. cerevisiae deletion strains, locus YNR052C, strain pop2, active compounds read low 0.98 | S. cerevisiae deletion strains, locus YOL006C, strain TOP1, active compounds read low 0.941 | S. cerevisiae deletion strains, locus YOL012C, strain htz1 0.835 | S. cerevisiae deletion strains, locus YOL147C, strain pex11, active compounds read low 0.987 | S. cerevisiae deletion strains, locus YOR001W, strain rrp6, active compounds read low 0.962 | S. cerevisiae deletion strains, locus YOR061W, strain CKA2, active compounds read low 0.995 | S. cerevisiae deletion strains, locus YOR069W, strain VPS5, active compounds read low 0.991 | S. cerevisiae deletion strains, locus YOR070C, strain gyp1, active compounds read low 1.01 | S. cerevisiae deletion strains, locus YOR080W, strain dia2, active compounds read low 1.01 | S. cerevisiae deletion strains, locus YOR083W, strain WHI5, active compounds read low 0.985 | S. cerevisiae deletion strains, locus YOR106W, strain vam3, active compounds read low 1.04 | S. cerevisiae deletion strains, locus YOR136W, strain idh2, active compounds read low 0.989 | S. cerevisiae deletion strains, locus YOR144C, strain elg1, active compounds read low 0.982 | S. cerevisiae deletion strains, locus YOR184W, strain ser1, active compounds read low 0.964 | S. cerevisiae deletion strains, locus YOR265W, strain rbl2, active compounds read low 1.01 | S. cerevisiae deletion strains, locus YOR270C, strain vph1, active compounds read low 1.09 | S. cerevisiae deletion strains, locus YOR290C, strain snf2, active compounds read low 1.03 | S. cerevisiae deletion strains, locus YOR316C, strain cot1, active compounds read low 0.962 | S. cerevisiae deletion strains, locus YPL051W, strain arl3, active compounds read low 1.04 | S. cerevisiae deletion strains, locus YPL055C, strain LGE1, active compounds read low 0.996 | S. cerevisiae deletion strains, locus YPL078C, strain atp4, active compounds read low 1.05 | S. cerevisiae deletion strains, locus YPL106C, strain sse1, active compounds read low 1.06 | S. cerevisiae deletion strains, locus YPL240C, strain hsp82, active compounds read low 1 | S. cerevisiae deletion strains, locus YPL241C, strain CIN2, active compounds read low 0.994 | S. cerevisiae deletion strains, locus YPR119W, strain clb2, active compounds read low 0.971 | S. cerevisiae deletion strains, locus YPR141C, strain kar3, active compounds read low 0.982 | S. cerevisiae deletion strains, locus YPR163C, strain tif3, active compounds read low 0.975 | S. cerevisiae deletion strains, locus YPR167C, strain met16, active compounds read low 0.966 | S. cerevisiae deletion strains, strain wtn01, active compounds read low 0.955 | S. cerevisiae strains, strain wild type, active compounds read low 0.995
